About 1,700 (3.3%) of roughly 52,000 compounds were called active. Rule as the data show it: active = survival mostly below about 52% (no sharp cut-off); inactive = mostly above about 56%. The list comes from a sample in which actives are over-represented; it also holds similar structures and randomly drawn compounds.
system: Wild type; assay: S. aureus survival, RN4220 and DeltatarO strains – OD600, teichoic acid synthesis inhibitors, primary screen (AID 463173); settings: S. aureus RN4220 wild type/DeltatarO growth, OD600, 18 h, hits give low values, screened at 18.75 µg/mL (by protocol)

Structure (SMILES) | survival
O=S(=O)(c1ccc(Br)cc1)c1nnn2c1nc(NCc1ccc3c(c1)OCO3)c1sccc12 | 90% (inactive)
COc1cc(OC)c(NS(=O)(=O)c2c(C(=O)N3CCCCCC3)c(C)n(C)c2C)cc1Cl | 54% (inactive)
O=C1CC(c2ccccc2)Cc2[nH]c(=O)c(C(=O)Nc3cccc(Cl)c3)cc21 (stereo not given) | 0% (active)
Cc1ccc(Cn2c(CNC(=O)c3cccc(C)c3)nc3ccccc32)cc1 | 107% (inactive)
Cc1ccc(-c2nnc3c4ccccc4c(-c4ccccc4)nn23)cc1 | 123% (inactive)
COc1cc(OC)c(NS(=O)(=O)c2c(C(=O)N3CCC(C)CC3)c(C)n(C)c2C)cc1Cl | -1% (active)
CN1CC2(C)CN(C(=O)c3ccccc3Cl)CC(C)(C1)C2 | 112% (inactive)
Cc1ccc(-c2nc(S(=O)(=O)c3ccc(C)cc3)c(N3CCCCCC3)o2)cc1 | 84% (inactive)
COc1ccc(C2C(=O)N(C3CCCCC3)CC(=O)N2CCc2ccc(C)cc2)cc1OC (stereo not given) | 82% (inactive)
CCOc1ccc(NC(=O)c2cc3c(C)nn(-c4ccccc4)c3s2)cc1 | 78% (inactive)
O=C(Nc1cccc(C(F)(F)F)c1)c1cccs1 | 116% (inactive)
CCn1c(COc2ccccc2)nnc1SCC(=O)CC(=O)Nc1ccccc1OC | 100% (inactive)
CSc1nnc2c(n1)OC(c1cccc(O)c1Cl)Nc1ccccc1-2 (stereo not given) | 71% (inactive)
CC(C)(C)c1ccc(S(=O)(=O)N2CCC(Oc3ccc(-n4cnnn4)cc3)CC2)cc1 | 81% (inactive)
COc1ccc(NC(=O)CSc2nc3ccccc3n2CC(=O)NCc2ccc(F)cc2)cc1 | -6% (active)
COc1cc2ncc3c(-c4ccccc4)nn(CC(=O)NC4CCCCC4)c3c2cc1OC | 79% (inactive)
COc1ccc(CNS(=O)(=O)c2ccc(-c3cc(C(F)(F)F)on3)s2)cc1OC | 133% (inactive)
CCn1cc(S(=O)(=O)c2cc(C)cc(C)c2)c(=O)c2cc(F)c(N3CCCC3)cc21 | 129% (inactive)
CC(C)C(=O)N1CCN(c2ccc(NC(=O)c3ccccc3)cc2)CC1 | 95% (inactive)
CCc1nn(CC(=O)Nc2ccc(C)cc2C)c(=O)c2cc3sccc3n12 | 90% (inactive)
CCS(=O)(=O)N1CCc2cc(C(=O)Nc3ccc(OC)cc3OC)ccc21 | 88% (inactive)
COc1ccc(-c2[nH]ncc2C(=O)NCc2cccc(F)c2)cc1 | 78% (inactive)

Structure (SMILES) | survival
Cc1ccccc1NC(=O)Cn1c(SCC(=O)Nc2ccc(F)cc2)nc2ccccc21 | 76% (inactive)
Cc1ccc(SCc2nc(-c3ccc(C(=O)NCCc4ccc(Cl)cc4)cc3)oc2C)cc1 | -4% (active)
Cc1ccc(CNC(=O)CN(C)S(=O)(=O)c2ccc3c(c2)c(=O)n(C)c(=O)n3C)cc1 | 84% (inactive)
Cn1cnc(S(=O)(=O)N2CCC(C(=O)NCc3ccccc3Cl)CC2)c1 | 128% (inactive)
COc1ccc2cc3cc(C(=O)NCc4ccc(C)cc4)oc3nc2c1 | 89% (inactive)
O=C(OCc1cc(=O)n2nc(C3CCCCC3)sc2n1)c1ccccc1Cl | 59% (inactive)
COCCCNC(=O)C1CCN(c2nn3cc(-c4ccc(F)cc4)nc3s2)CC1 | 88% (inactive)
CCn1c(SCCN2CCCC2)nnc1C1CCCN(C(=O)c2ccc3c(c2)OCO3)C1 (stereo not given) | 114% (inactive)
Cc1ccc(CN2c3ccccc3-c3nc(SCC(=O)NCc4ccccc4)ncc3S2(=O)=O)cc1 | -1% (active)
Cc1cccc(NC(=O)N2CCN(C(=O)c3nsc4ccccc34)CC2)c1C | 72% (inactive)
Cc1ccc(NC(=O)Cn2c(=O)n(Cc3nc(-c4ccccc4)no3)c(=O)c3cc4c(cc32)OCO4)cc1F | 89% (inactive)
CCCCN1CC(c2nc3ccccc3n2CCCCOc2cc(C)cc(C)c2)CC1=O (stereo not given) | 14% (active)
O=C(NCCSCc1c(F)cccc1Cl)C1CCN(S(=O)(=O)Cc2ccccc2)CC1 | 87% (inactive)
Cc1ccc(NC(=O)Nc2cn(C)c(=O)c3ccccc23)c(Cl)c1 | 69% (inactive)
COC(=O)COc1ccc(Oc2nc(NC(C)(C)C)nc(N(C)C)n2)nn1 | 85% (inactive)
O=C(Nc1cccnc1Cl)c1cc(-c2ccc(Cl)cc2)on1 | 83% (inactive)
CCOC(=O)c1cnc2ccc(C(=O)OC)cc2c1Nc1ccc(N2CCOCC2)cc1 | 115% (inactive)
Cc1cn2c(=O)cc(COc3ccccc3NC(=O)c3ccco3)nc2s1 | 83% (inactive)
CCOc1ccc(CNC(=O)Cn2nc(C)c3c(C)n(-c4ccc(C)cc4)nc3c2=O)cc1 | 78% (inactive)
CCc1nn2c(-c3ccco3)ccnc2c1-c1ccccc1 | 89% (inactive)
COc1ccccc1NC(=O)CCn1nc(-c2ccccc2)c2ccccc2c1=O | 4% (active)
CCc1ccc(NC(=O)CN2C(=O)c3ccccc3Sc3ccc(C(=O)N4CCCC4)cc32)cc1 | 82% (inactive)

Structure (SMILES) | survival
NS(=O)(=O)c1cccc(S(N)(=O)=O)c1 | 117% (inactive)
O=C(NCc1cccc(F)c1)c1ccc(NC(=O)c2nsc3ccccc23)cc1 | -4% (active)
Cc1cccc(N2CCN(C(=O)c3cnn(-c4ccc(F)cc4F)c3C3CCN(C(=O)OC(C)(C)C)CC3)CC2)c1C | 99% (inactive)
Cc1cccc(N2CCN(C(=O)c3cc(S(=O)(=O)N4CCC(C)CC4)cn3C)CC2)c1C | 49% (inactive)
CC(=O)c1ccc(NC(=O)Cn2cc3c(n2)CCCC3)cc1 | 82% (inactive)
COc1cccc(NC(c2nnc(-c3ccccc3)o2)c2ccc(F)cc2Cl)c1 (stereo not given) | 56% (inactive)
CCNS(=O)(=O)c1ccc(S(=O)(=O)N(Cc2ccccn2)C2CCCCC2)cc1 | 107% (inactive)
CC1=C(c2ccc(C(C)C)cc2)S(=O)(=O)NC1=NCc1ccccc1Br | 82% (inactive)
NC(=O)c1ccccc1NC(=O)c1ccc(-c2ccc(Br)cc2)o1 | 95% (inactive)
COc1ccccc1CNC(=O)CCC1N=C2c3ccccc3N=C(SCc3cccc(Cl)c3)N2C1=O (stereo not given) | 82% (inactive)
O=C(NCCc1csc2nc(-c3ccc(F)cc3)nn12)c1ccco1 | 126% (inactive)
COc1ccc(Br)cc1CNC(=O)c1cc(=O)[nH]c2ccc(S(=O)(=O)N3CCCCC3C)cc12 (stereo not given) | 105% (inactive)
Cc1ccc(CN2CCC(CNc3ncnc4onc(-c5ccc(Cl)cc5)c34)CC2)cc1 | 77% (inactive)
CCC1CCCCN1C(=O)CSc1nc(-c2ccc(OC)cc2)cc(C(F)(F)F)n1 (stereo not given) | -6% (active)
C#CCSc1nc(-c2ccccc2)cc(-c2ccccc2)c1C#N | 70% (inactive)
CCOc1ccccc1NS(=O)(=O)c1c(C(=O)OC)sc2cccc(F)c12 | -3% (active)
CCN(C(=O)c1cc2c(s1)-c1c(C)cccc1OC2)c1cc(C)ccc1C | 11% (active)
Cc1cccc2c1-c1sc(C(=O)N(C)c3cccc(Cl)c3)cc1CO2 | 0% (active)
COc1ccc(CCNc2nc3c(-c4cccc(C(F)(F)F)c4)nnn3c3ccccc23)cc1OC | 83% (inactive)
Cc1ccc(NC(=O)c2oc3ccccc3c2NC(=O)C2CCCCC2)cc1 | 4% (active)
COC(=O)c1c(NC(=O)c2cc3nc(-c4ccc(OC)cc4)cc(C(F)(F)F)n3n2)sc2c1CCCC2 | 73% (inactive)

— PubChem BioAssay AID463173 (ICCB-Longwood Screening Facility, Harvard Medical School, 2010)
